# Data as given in PubChem BioAssay.
# “And” between values parts separate entries of the source, which are not always exact repeats. Equal entries are not always repeated. The source made the active and inactive calls. The rule behind the calls is not given here.
# Columns and labels:
# [1] = tested on: Aerobactin synthetase IucA (Klebsiella pneumoniae hvKP1); test: IucA enzyme inhibition, primary screen, biochemical, Spectrum library (AID 1346200); conditions: malachite green pyrophosphate, A620, at 8 µM, hits give low values;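 note: 100% = wells without compound and 0% = wells lacking enzyme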
# [2] = tested on: Aerobactin synthetase IucA (Klebsiella pneumoniae, hypervirulent); test: biochemical IucA inhibition screen of LOPAC library by absorbance (AID 1346212); conditions: IucA enzyme assay, absorbance (OD) readout; hits give low values; concentration not given here;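 note: 100% = no compound wells and 0% = no enzyme wells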
SMILES,activity remaining [1],remaining activity [2]
COc1cc(OC)c(-c2c(OC)cc(OC)cc2OC)c(OC)c1,106% (inactive),
COC(=O)Nc1nc2ccc(S(=O)c3ccccc3)cc2[nH]1 (configuration not stated),110% (inactive),
CN[C@H]1C[C@@H](N)[C@H](O)[C@@H](O[C@@H]2O[C@H](CO)[C@@H]3OC4(O[C@@H]3[C@@H]2O)O[C@H](C(N)CO)[C@H](O)[C@H](O)[C@H]4O)[C@@H]1O (some centres not stated),122% (inactive),
O=C1NCC2(CCN(CCc3ccccc3)CC2)O1,111% (inactive),97.8% (inactive)
NCCCCCC(=O)O,113% (inactive),113% (inactive)
Cn1cnc([N+](=O)[O-])c1Sc1ncnc2nc[nH]c12,113% (inactive),121% (inactive)
O=C(CCCN1CCC(O)(c2ccc(Cl)cc2)CC1)c1ccc(F)cc1,117% (inactive),100% (inactive)
CCN(CC)CCCC(C)Nc1c2ccc(Cl)cc2nc2ccc(OC)cc12 (configuration not stated),93.4% (inactive),115% (inactive)
CN(C)CCCN1c2ccccc2CCc2ccc(Cl)cc21,111% (inactive),117% (inactive)
O=C(O)c1ccccc1Nc1ccccc1,106% (inactive),108% (inactive)
O=C(O)c1cccnc1C(=O)O,89.1% (inactive),116% (inactive)
OCCN1CCN(CCCN2c3ccccc3Sc3ccc(C(F)(F)F)cc32)CC1,125% (inactive),93.9% (inactive)
Fc1ccc(C(c2ccc(F)cc2)N2CCN(C/C=C/c3ccccc3)CC2)cc1,117% (inactive),103% (inactive)
Clc1ccc(C(c2ccccc2Cl)C(Cl)Cl)cc1 (configuration not stated),92.7% (inactive),111% (inactive)
NCCCCC(=O)O,107% (inactive),104% (inactive)
CC12CC3CC(C)(C1)CC(N)(C3)C2,108% (inactive),92.7% (inactive)
Cc1cn([C@H]2C[C@H](N=[N+]=[N-])[C@@H](CO)O2)c(=O)[nH]c1=O,114% (inactive),117% (inactive)
O=c1c(O)c(-c2ccc(O)c(O)c2)oc2cc(O)cc(O)c12,99.3% (inactive),122% (inactive)
CCN(CC)CCNC(=O)c1cc(S(C)(=O)=O)ccc1OC,120% (inactive),104% (inactive)
COc1ccc2[nH]cc(CCNC(C)=O)c2c1,111% (inactive),118% (inactive)
NS(=O)(=O)c1cc2c(cc1Cl)NC=NS2(=O)=O,113% (inactive),123% (inactive)
CCO/C([O-])=N/c1c[n+](N2CCOCC2)no1,99.6% (inactive),128% (inactive)
c1ccc2c(CC3=NCCN3)cccc2c1,106% (inactive),115% (inactive)
N=C(N)c1ccc(OCCCCCOc2ccc(C(=N)N)cc2)cc1,98.2% (inactive),122% (inactive)

SMILES,activity remaining [1],remaining activity [2]
Cc1scc2c1N(C(=O)CN1CCN(C)CC1)c1ccccc1NC2=O,117% (inactive),105% (inactive)
CN1CCN(CC(=O)N2c3ccccc3C(=O)Nc3cccnc32)CC1,117% (inactive),94.6% (inactive)
CCN(CC)CCNC(=O)c1ccc(N)cc1,95.4% (inactive),96.2% (inactive)
OCCN(CCO)c1nc(N2CCCCC2)c2nc(N(CCO)CCO)nc(N3CCCCC3)c2n1,89.5% (inactive),92.9% (inactive)
CN1CCN2c3ccccc3Cc3ccccc3C2C1 (configuration not stated),119% (inactive),120% (inactive)
O=NN(CCCl)C(=O)NCCCl,123% (inactive),115% (inactive)
O=C1c2c(O)ccc(O)c2C(=O)c2c(NCCNCCO)ccc(NCCNCCO)c21,107% (inactive),110% (inactive)
CN1C[C@H](C(=O)N[C@]2(C)O[C@@]3(O)[C@@H]4CCCN4C(=O)[C@H](Cc4ccccc4)N3C2=O)C[C@@H]2c3cccc4[nH]cc(c34)C[C@H]21,118% (inactive),105% (inactive)
Cc1ccc(S(=O)(=O)NC(=O)NN2CCCCCC2)cc1,117% (inactive),91.6% (inactive)
O=C(O)C1=CC(=C(c2ccc(O)c(C(=O)O)c2)c2ccc(O)c(C(=O)O)c2)C=CC1=O,101% (inactive),103% (inactive)
NNc1nncc2ccccc12,102% (inactive),101% (inactive)
O=c1n(CCCN2CCN(c3cccc(Cl)c3)CC2)nc2ccccn12,112% (inactive),118% (inactive)
NC(N)=NC(N)=Nc1ccccc1,123% (inactive),101% (inactive)
FC(F)(F)c1ccccc1-n1ccnc1,85.9% (inactive),102% (inactive)
CCCCOc1cc(CC2CNC(=O)N2)ccc1OC (configuration not stated),115% (inactive),110% (inactive)
Cc1ccccc1C(OCCN(C)C)c1ccccc1 (configuration not stated),100% (inactive),117% (inactive)
CN(C)CCN(Cc1cccs1)c1ccccn1,120% (inactive),93% (inactive)
COc1ccccc1OCC(O)CN1CCN(CC(=O)Nc2c(C)cccc2C)CC1 (configuration not stated),122% (inactive),97.8% (inactive)
CC(C)NNC(=O)c1ccncc1,93.2% (inactive),128% (inactive)
CC/C(=C(\c1ccccc1)c1ccc(OCCN(C)C)cc1)c1ccccc1,118% (inactive),107% (inactive)
CC(CCc1ccccc1)NCC(O)c1ccc(O)c(C(N)=O)c1 (configuration not stated),121% (inactive),112% (inactive)
CCn1nc(C(=O)O)c(=O)c2cc3c(cc21)OCO3,112% (inactive),111% (inactive)
CNC(=O)Oc1ccc2c(c1)[C@]1(C)CCN(C)[C@@H]1N2C,116% (inactive),110% (inactive)
Cc1ccc(N(CC2=NCCN2)c2cccc(O)c2)cc1,117% (inactive),92.9% (inactive)

SMILES,activity remaining [1],remaining activity [2]
CC(C)OC(=O)C(C)(C)Oc1ccc(C(=O)c2ccc(Cl)cc2)cc1,94.1% (inactive),108% (inactive)
NC(N)=NCCCCN=C(N)N,119% (inactive),90.7% (inactive)
CCN(CC)C(=S)SSC(=S)N(CC)CC,90.4% (inactive),89.3% (inactive)
CC(N=C(NC#N)Nc1ccncc1)C(C)(C)C (configuration not stated),105% (inactive),92.7% (inactive)
CC1=C(/C=C/C(C)=C/C=C/C(C)=C/C(=O)O)C(C)(C)CCC1,109% (inactive),92% (inactive)
Cn1c(=O)c2[nH]cnc2n(C)c1=O,120% (inactive),111% (inactive) and 102% (inactive)
O=c1[nH]cnc2[nH]ncc12,99.3% (inactive),110% (inactive)
NCCCS(=O)(=O)O,104% (inactive),111% (inactive)
NCCCCN,91.8% (inactive),94.5% (inactive)
Cn1cnc2c1c(=O)[nH]c(=O)n2C,126% (inactive),97.1% (inactive)
COc1ccc(Cl)cc1C(=O)NCCc1ccc(S(=O)(=O)NC(=O)NC2CCCCC2)cc1,91.3% (inactive),120% (inactive)
O=C(O)/C=C/c1ccc(O)c(O)c1,101% (inactive),117% (inactive)
CCCN(CCC)CCc1cccc2c1CC(=O)N2,98.7% (inactive),80.8% (inactive)
Nc1nc2c(ncn2COCCO)c(=O)[nH]1,118% (inactive),120% (inactive)
CCCNC(C)C(=O)Nc1ccccc1C (configuration not stated),82% (inactive),96.4% (inactive)
Cc1nnc(SCC2=C(C(=O)O)N3C(=O)[C@@H](NC(=O)Cn4cnnn4)[C@H]3SC2)s1,101% (inactive),119% (inactive)
Cn1c(=O)c2c(ncn2C)n(C)c1=O,119% (inactive),113% (inactive)
NCCSSCCN,116% (inactive),117% (inactive)
CCCCc1oc2ccccc2c1C(=O)c1cc(I)c(OCCN(CC)CC)c(I)c1,123% (inactive),101% (inactive)
O=C(O)CCc1nc(-c2ccccc2)c(-c2ccccc2)o1,111% (inactive),116% (inactive)
O=c1c(O)c(-c2ccc(O)cc2O)oc2cc(O)cc(O)c12,96.8% (inactive),122% (inactive)
O=C(O)c1cc(=O)c2ccc(Cl)cc2[nH]1,94.8% (inactive),85.9% (inactive)
CCCC(C(=O)OCCN(CC)CC)(c1ccccc1)c1ccccc1,105% (inactive),118% (inactive)
Cc1ccc(Cl)c(Nc2ccccc2C(=O)O)c1Cl,93.4% (inactive),128% (inactive)

SMILES,activity remaining [1],remaining activity [2]
CC(=O)NCCc1c[nH]c2ccc(O)cc12,113% (inactive),106% (inactive)
CN(C)CCOC(C)(c1ccccc1)c1ccccn1 (configuration not stated),104% (inactive),101% (inactive)
COC(=O)C1=C(C)NC(C)=C(C(=O)OC)C1c1ccccc1[N+](=O)[O-],100% (inactive),115% (inactive)
CNCCCN1c2ccccc2CCc2ccccc21,100% (inactive),105% (inactive)
NC(=O)CC[C@H](N)C(=O)O,109% (inactive),110% (inactive)
O=C(Nc1ccc([N+](=O)[O-])cc1Cl)c1cc(Cl)ccc1O,93.6% (inactive),113% (inactive)
CN1C(C(=O)Nc2ccccn2)=C(O)c2ccccc2S1(=O)=O,115% (inactive),109% (inactive)
NC1(C(=O)O)CC1,94.3% (inactive),88.1% (inactive)
O=[N+]([O-])c1cccc2cn[nH]c12,102% (inactive),114% (inactive)
NCCc1cnc[nH]1,112% (inactive),112% (inactive)
CN(C)c1ccc(O)c2c1C[C@H]1C[C@H]3[C@H](N(C)C)C(=O)C(C(N)=O)=C(O)[C@@]3(O)C(=O)C1=C2O,105% (inactive),110% (inactive)
OC(CCN1CCCCC1)(c1ccccc1)C1CCCCC1 (configuration not stated),97.3% (inactive),104% (inactive)
CSc1ccc2c(c1)C(N1CCN(C)CC1)Cc1ccccc1S2 (configuration not stated),103% (inactive),114% (inactive)
C=CCc1ccccc1OCC(O)CNC(C)C (configuration not stated),110% (inactive),91.4% (inactive)
CCN(CC)CCOC(=O)C1(C2CCCCC2)CCCCC1,125% (inactive),92.7% (inactive)
CC(=O)Oc1ccccc1C(=O)O,109% (inactive),118% (inactive)
NC/C=C/C(=O)O,107% (inactive),101% (inactive)
CC(CN(C)C)CN1c2ccccc2CCc2ccccc21 (configuration not stated),105% (inactive),106% (inactive)
CCC1(c2ccccc2)C(=O)NCNC1=O,125% (inactive),75.1% (inactive)
CSc1ccc2c(c1)N(CCC1CCCCN1C)c1ccccc1S2 (configuration not stated),116% (inactive),91.4% (inactive)
NC[C@H](O)c1ccc(O)c(O)c1,107% (inactive),118% (inactive)
NS(=O)(=O)c1cc2c(cc1Cl)NC(C1CC3C=CC1C3)NS2(=O)=O (configuration not stated),122% (inactive),95.7% (inactive)
CN1CCN(C2=Nc3ccccc3Oc3ccc(Cl)cc32)CC1,120% (inactive),110% (inactive)
CCCNCC(O)COc1ccccc1C(=O)CCc1ccccc1 (configuration not stated),104% (inactive),112% (inactive)

SMILES,activity remaining [1],remaining activity [2]
COc1ccc(CN(CCN(C)C)c2ccccn2)cc1,118% (inactive),112% (inactive)
CN(C)CCC=C1c2ccccc2CCc2ccccc21,110% (inactive),106% (inactive)
O=C(O)c1cc(=O)c2ccccc2[nH]1,113% (inactive),109% (inactive)
Oc1ccc(/C=C/c2cc(O)cc(O)c2)cc1,110% (inactive),75.6% (inactive)
CCCn1c(=O)c2[nH]c(C3CCCC3)nc2n(CCC)c1=O,82.2% (inactive),76.9% (inactive)
O=C(O)c1cc2cc(F)ccc2[nH]1,106% (inactive),86.3% (inactive)
O=C(c1ccc(F)cc1)C1CCN(CCn2c(=O)[nH]c3ccccc3c2=O)CC1,120% (inactive),73.1% (inactive)
CC(CN1c2ccccc2Sc2ccccc21)N(C)C (configuration not stated),78.1% (inactive),109% (inactive)
CN(C)C(=O)C(CCN1CCC(O)(c2ccc(Cl)cc2)CC1)(c1ccccc1)c1ccccc1,113% (inactive),114% (inactive)
CN(C)CCC(c1ccccc1)c1ccccn1 (configuration not stated),109% (inactive),89.8% (inactive)
CC(C)C(=O)Nc1ccc([N+](=O)[O-])c(C(F)(F)F)c1,115% (inactive),97.1% (inactive)
CCN(CC)CCNC(=O)c1cc(Cl)c(N)cc1OC,88.1% (inactive),101% (inactive)
CN1CCC[C@@H]1CCO[C@](C)(c1ccccc1)c1ccc(Cl)cc1,99.3% (inactive),109% (inactive)
C[N+]1(CCCCC[N+]2(C)CCCC2)CCCC1,89.1% (inactive),119% (inactive)
O=c1c(-c2ccc(O)cc2)coc2cc(O)cc(O)c12,109% (inactive),121% (inactive)
O=C(O)CCCCCCCC(=O)O,120% (inactive),93.4% (inactive)
CC(=O)OCC1=C(C(=O)O)N2C(=O)[C@@H](NC(=O)CSc3ccncc3)[C@H]2SC1,109% (inactive),113% (inactive)
CCCCS(=N)(=O)CCC(N)C(=O)O (configuration not stated),102% (inactive),84.7% (inactive)
NS(=O)(=O)c1cc(C(=O)O)c(NCc2ccco2)cc1Cl,105% (inactive),97.8% (inactive)
COC(=O)C1=C(C)NC(C)=C(C(=O)OCCN(C)Cc2ccccc2)C1c1cccc([N+](=O)[O-])c1 (configuration not stated),107% (inactive),109% (inactive)
CC(=O)CCCCn1c(=O)c2c(ncn2C)n(C)c1=O,82.4% (inactive),123% (inactive)
CCN(CC)CC(=O)Nc1c(C)cccc1C,101% (inactive),109% (inactive)
Cc1ccccc1N1C(=O)c2cc(S(N)(=O)=O)c(Cl)cc2NC1C (configuration not stated),95.7% (inactive),122% (inactive) and 125% (inactive)
Cc1nc2ccccn2c(=O)c1CCN1CCC(C(=O)c2ccc(F)cc2)CC1,120% (inactive),101% (inactive)
